The supplement of paper PMC8387472

compound: CCCCOc1c(C(=O)c2c(F)cc(C)cc2F)c[nH]c2nncc1-2; assay: fraction of 1-bp insertions among edited reads; higher = more 1-bp insertion outcomes; conditions: mESC; 2uM; 72 h treatment, harvest day 5

With “4.0 (DMSO control at this site: 1-bp insertion 0.146, MH deletion 0.523, edited 0.125) ACGCCTTAGTGCACGAGTGACGGGATAATGTGGTCTCAGGTAATTGATAGGCTTCCAACTT” as the target, how does the “fraction of 1-bp insertions among edited reads” value (“fraction” for short) read?
Its value is 0.152.

Which “fraction” value does the source give for “46.0 TTAAGAGCAATGTTCACGCAACTTGAAATTATATCTGTGGTCTTCAAATTGTCTTTTGTCA” here?
The value was 0.208.

With “31.0 (DMSO control at this site: 1-bp insertion 0.315, MH deletion 0.329, edited 0.026) ACCTCCACAGGCTGGGTGGCCCGGAGGCTGGGCGGCCCGGAGGCTGGGCTGGGCGAGTATC” as the target, how does the “fraction” value read?
Its value is 0.2.

Which “fraction” value does the source give for “29.0 (DMSO control at this site: 1-bp insertion 0.084, MH deletion 0.745, edited 0.133) TTGATGAACTTCCTCTTCTTCTCATGTCTCCGGTCTCCGGTAGGCCACGTGCATGGCCACT” here?
The value was 0.0825.

How did the “fraction” value turn out when “8.0 GCATGCGTGTTTTGGGACAATGTAGTATACATTTGGGAGGCTCTCAGCTTTTCCCAATAAA” was run?
Its value is 0.303.

With “17.0 (DMSO control at this site: 1-bp insertion 0.112, MH deletion 0.348, edited 0.058) CCATAGCGCGATAAATATGACGGCTCATCCTGTATGACGGCTCATCCTGTATCAACTGTCC” as the target, how does the “fraction” value read?
Its value is 0.145.

With “45.0 (DMSO control at this site: 1-bp insertion 0.017, MH deletion 0.666, edited 0.101) TTACACAGCATGAACTGCTAGGTGATGATGTCAGATTCGGTTTTACTAACTTCTCCAAAAA” as the target, how does the “fraction” value read?
The value was 0.0249.

For “30.0 (DMSO control at this site: 1-bp insertion 0.074, MH deletion 0.67, edited 0.142) GAGCTGGCATGAGTATTTGTGCCACATGGCTCCCACATGGCTCCACATGCAAGTTTGAAAC”, which “fraction” value is on record?
The value was 0.059.

How did the “fraction” value turn out when “44.0 (DMSO control at this site: 1-bp insertion 0.181, MH deletion 0.512, edited 0.123) ACACATACCTTCTTCGAGGCAGCCAGCATGATGAGACAGGTCTCCCACAAACACATCGTGT” was run?
The value was 0.221.

With “20.0 (DMSO control at this site: 1-bp insertion 0.349, MH deletion 0.138, edited 0.084) TACAGGTGTAGACTGGTTACGTGGCTGCGGAATTGACTGGTTACGTGGCTGCGGAATTTTG” as the target, how does the “fraction” value read?
The value was 0.373.

With “43.0 (DMSO control at this site: 1-bp insertion 0.134, MH deletion 0.714, edited 0.104) AGTTTAACTTACTCCGGCCAAAAAAGAACTGCACCTCTGGAGCGGGTTAGTGGTGGTGGTA” as the target, how does the “fraction” value read?
The value was 0.0843.

With “33.0 (DMSO control at this site: 1-bp insertion 0.008, MH deletion 0.771, edited 0.112) CATTAAGAGCAGCTGCCGGCCCCCAAGTGGACAGAGCTGGCCCTGCTGATTCAACAGTGCA” as the target, how does the “fraction” value read?
Its value is 0.0356.

compound: CCN1CCN(CC(=O)Nc2ccc(-c3cccc4c(=O)cc(N5CCOCC5)oc34)c3sc4ccccc4c23)CC1; assay: as above; conditions: mESC; 2uM; 72 h treatment, harvest day 5

How did the “fraction” value turn out when “32.0 (DMSO control at this site: 1-bp insertion 0.03, MH deletion 0.85, edited 0.898) AGAAGTCCAGGATCAGGGGGACTGGGGTCGGGAGGGTGGGGCAGGAAGGAAGCCAGAATCA” was run?
Its value is 0.00897.

How did the “fraction” value turn out when “26.0 (DMSO control at this site: 1-bp insertion 0.518, MH deletion 0.262, edited 0.026) AGGGCGCGCCCCACGCACTCTGCGGCAAGTCCCTCTGCGGCAAGTCCTCGGCCCGGAAGAC” was run?
The value was 0.131.

For “34.0 (DMSO control at this site: 1-bp insertion 0.184, MH deletion 0.385, edited 0.103) ATTATAGGACCCTGAGGGAGCAGAGATGTGGGAATGGGGGCCGAGCCAATTGTGATGTAAG”, which “fraction” value is on record?
Its value is 0.0647.

“18.0 (DMSO control at this site: 1-bp insertion 0.114, MH deletion 0.789, edited 0.094) GCGCAAGTGCATAAGTTTTTCTTAAGGCGTGCCTTTAAGGCGTGCCTTTGTCGGTCCTGGA” was tested. Which “fraction” value did it give?
The value was 0.0252.

With “41.0 (DMSO control at this site: 1-bp insertion 0.022, MH deletion 0.754, edited 0.115) AAAGAGACAGCAGGTATGAATCCATCTTCCTGACCCTTGGGACCAGCCGGGGCAGTGAAGC” as the target, how does the “fraction” value read?
The value was 0.0166.

With “47.0 (DMSO control at this site: 1-bp insertion 0.095, MH deletion 0.585, edited 0.118) GAGTGGTCCCGAGCCAGGAACTGTGTGTGTTGCAGGGGGGCAGTAACTCCCCAACTCCCTC” as the target, how does the “fraction” value read?
Its value is 0.0733.

“35.0 (DMSO control at this site: 1-bp insertion 0.01, MH deletion 0.72, edited 0.098) CCACTTTTAGAGAGGGTGAAAATCATCAGTTATCATCAGGGCAACAAATTGCTTTCTCCTA” was tested. Which “fraction” value did it give?
Its value is 0.0214.

For “16.0 (DMSO control at this site: 1-bp insertion 0.172, MH deletion 0.29, edited 0.05) CGGACTGCACACATGGGTAGGATCGTGCACGCGAGGTAGGATCGTGCACGCGAAGTTATTC”, which “fraction” value is on record?
Its value is 0.0987.

For “19.0 (DMSO control at this site: 1-bp insertion 0.121, MH deletion 0.101, edited 0.057) TCTGCAGGGGTCGGAACCCGGGGGCTAGGGCTATCCCGGGGGCTAGGGCTATTAGCGAACC”, which “fraction” value is on record?
The value was 0.0438.

How did the “fraction” value turn out when “22.0 (DMSO control at this site: 1-bp insertion 0.573, MH deletion 0.229, edited 0.045) CTGATGGTTGAAGGATTTAGCCGGGGTCCTAGACGCCGGGGTCCTAGACGAAAGGGCCACG” was run?
The value was 0.302.

Which “fraction” value does the source give for “38.0 (DMSO control at this site: 1-bp insertion 0.063, MH deletion 0.487, edited 0.17) GGGCTGGGTGCTAAAATGAGGAGCTCCAAGAAGACTGAGGTGAACCTGGAGGCCCCTGAGC” here?
The value was 0.0485.

Which “fraction” value does the source give for “5.0 (DMSO control at this site: 1-bp insertion 0.214, MH deletion 0.567, edited 0.105) CGCTGACCCGAGACCTACGCGAACCGAAATCGGCGACCGGTGCGCAAGCAGGGCTGGCGTC” here?
Its value is 0.0634.

For “1.0 (DMSO control at this site: 1-bp insertion 0.521, MH deletion 0.323, edited 0.141) GTGTCACAGTGCACGAGTGACGGGATAATGTGCTGACAGGTAATTGATAGGCTTCCAACTT”, which “fraction” value is on record?
The value was 0.243.

With “0.0 (DMSO control at this site: 1-bp insertion 0.463, MH deletion 0.339, edited 0.14) AGGATTACCGAGACCTACGCGAACCGAAATCGCTGTCCGGTGCGCAAGCAGGGCTGGCGTC” as the target, how does the “fraction” value read?
Its value is 0.175.

How did the “fraction” value turn out when “3.0 (DMSO control at this site: 1-bp insertion 0.109, MH deletion 0.149, edited 0.09) TGCTAGCGCCCCCACAAAGCGGACCAGCCAGCACTATAGGGAATAAGGCCAACTTGCACCC” was run?
The value was 0.0557.

How did the “fraction” value turn out when “7.0 (DMSO control at this site: 1-bp insertion 0.128, MH deletion 0.374, edited 0.098) TACTCAACCGAGACCTACGCGAACCGAAATCGTATGCCGGTGCGCAAGCAGGGCTGGCGTC” was run?
The value was 0.113.

“39.0 (DMSO control at this site: 1-bp insertion 0.328, MH deletion 0.371, edited 0.204) CTGCACAGTCACTTAGGATAGGAGAAGATGATGTATAGGGTTTAGTGGGAGATGTTGCAAG” was tested. Which “fraction” value did it give?
Its value is 0.163.

Which “fraction” value does the source give for “21.0 CGATTGAGAGTCAAACGGGCCAGAAAACTCCGGGAACGGGCCAGAAAACTCCGGGGCATGG” here?
The value was 0.0195.

Which “fraction” value does the source give for “25.0 (DMSO control at this site: 1-bp insertion 0.017, MH deletion 0.774, edited 0.143) GGGCCTGAATGGTGTGGACATCTACTCGCTGGTGAGCTGGTGACTGAAAACATTCAGTGGC” here?
Its value is 0.0169.

Which “fraction” value does the source give for “40.0 (DMSO control at this site: 1-bp insertion 0.072, MH deletion 0.192, edited 0.189) GCGAATCAACTGTTCAACAACAGCAGCAGCCACCTGGAGGACTACAGTGGCCTGTCCGTGT” here?
The value was 0.0486.

How did the “fraction” value turn out when “42.0 (DMSO control at this site: 1-bp insertion 0.145, MH deletion 0.655, edited 0.132) GGGCTAAACCTATGAGCACAGTAGAACTAAGGGTGGGTGGTGTAGCTAAAGAACTTGACCA” was run?
Its value is 0.0719.

Which “fraction” value does the source give for “28.0 (DMSO control at this site: 1-bp insertion 0.035, MH deletion 0.77, edited 0.142) TGGTTCTTCCTTTGTAGAGAGTGTTCATCTGGGAATCTGGGACTTGGATGAGACAATCATT” here?
Its value is 0.0168.

“2.0 (DMSO control at this site: 1-bp insertion 0.364, MH deletion 0.356, edited 0.125) GGTGCCCCCGAGACCTACGCGAACCGAAATCGATGTCCGGTGCGCAAGCAGGGCTGGCGTC” was tested. Which “fraction” value did it give?
Its value is 0.106.

With “4.0 (DMSO control at this site: 1-bp insertion 0.146, MH deletion 0.523, edited 0.125) ACGCCTTAGTGCACGAGTGACGGGATAATGTGGTCTCAGGTAATTGATAGGCTTCCAACTT” as the target, how does the “fraction” value read?
The value was 0.0339.

With “31.0 (DMSO control at this site: 1-bp insertion 0.315, MH deletion 0.329, edited 0.026) ACCTCCACAGGCTGGGTGGCCCGGAGGCTGGGCGGCCCGGAGGCTGGGCTGGGCGAGTATC” as the target, how does the “fraction” value read?
Its value is 0.106.
